Out of some 53,000 sequences screened, about 3,700 (7%) were called active.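 Rule for the calls: active = gene knockdowns whose robust z-score for IL-1 alpha signal is at least 2 or at most -2, so actives lie on both sides; inactive = the rest.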 The sample as a whole holds a higher share of actives than the screen did.

The test is described as follows: Components of the Cytosolic LPS Sensing Pathway: Gene Identification via Genome-wide siRNA Screen.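 Note: robust z of the log signal after scaling to non-targeting control siRNA wells of the plate.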 Conditions: RAW264.7 macrophages, IL-1a HTRF, actives lie on both sides, screened at 100 nM (by protocol), cells primed 5 h with Pam3CSK4 first. Put shortly: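 RAW264.7 mouse macrophages reverse-transfected with single siRNAs (100 nM final) for 48h, primed with Pam3CSK4 for 5 hours, then transfected with LipidA for 24 hour. Supernatant IL-1a read by HTRF; values normalized to negative-control median, log-transformed robust z-scores.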
A general note: Time-resolved FRET reads energy transfer from a long-lived donor to a nearby acceptor.
For GGCACUACAACGGAACUCATT against Slco5a1, the z-score was -1.82 (inactive). With GCAUUGAAGUCACCUCCACTT against Clcn2 the figure was 0.161 (inactive); with GGAACGUACAGGAUAAUCUTT against Krt79, 4.28 (active). To GCUCAGGCAAGACUCAUUGTT against Trim45 belongs -0.57 (inactive). To GCUUAAUCAACUGGUACUATT against Olfr19 belongs -1.7 (inactive); to GGAGACUGUCUAAUAAAAATT against Medag, 0.0572 (inactive). Turning to GGCCAACCUGGAGAACUUGTT against Atp6v1c2, the z-score was 0.441 (inactive). With GGAUGAAACUAUUCAGCACTT against Chml, the z-score was -0.635 (inactive). For GGAGCAUGUAGAGGUUUACTT against Txnrd2, the z-score is 2.44 (active). For the sequence GCUAUGUAACACACCGCUGTT against Ticam1, the z-score is -1.24 (inactive). With GGUCUGUAUGAAGACAUUATT against Pdss1 the figure was -1.16 (inactive); with GGUAAUUUAAUGACACAUGTT against A130079P16Rik, 2.35 (active). As to GGAUCUAUUGAUGGUUCAUTT against Tprkb, the z-score was -1.68 (inactive). With GGGAAACAGAUGAAAGAGUTT against Relch the figure was 0.0344 (inactive); with GGGAUGAGUACAAGAAAAATT against Nsun3, -0.927 (inactive). With GGGAGCUGUUAACCUCAUCTT against Mthfr the figure was 3.34 (active); with GGAAAAUUAAUAGCACAAGTT against Acot13, 0.0633 (inactive); with GCAGAUCACCUUUUGUUUATT against Gdap2, 0.767 (inactive).

Consider GAUACAGACCUUGCUCUUCTT against Olfr714, for which the z-score was -0.421 (inactive). To GGUUUUUGAGUGGGAGACCTT against Khdc3 belongs -0.578 (inactive). With GGUCAAGUAACAUGGUUUGTT against Rundc3b the figure was 0.282 (inactive); with GGAAAUCACAUUGUCCUGCTT against 3010003L21Rik, 1.13 (inactive). With GGCUAGCAUUAGCCACAGATT against Enpp3 the figure was -2.33 (active); with CCUGUGCCUCGUUUUAUUUTT against Fam161a, 0.807 (inactive); with “GCUAAUCAACAAUGUCGCCTT against Atp5b”, 0.781 (inactive). In the case of CGAAGAGAUCUCACUAUAATT against Trnt1, the z-score is 1.21 (inactive). To GGAUUGAAGUCCCUUUACUTT against Zdhhc16 belongs 2.27 (active); to GGCUACCGAGACAAUGCUUTT against Pcmtd1, 0.232 (inactive). On to GGGCUUCUUUGACCUCAUCTT against Kdelr1, for which the z-score was -2.71 (active).

With GGUACUUUCCUUUCGAUGCTT against Skint10, the z-score was -0.524 (inactive). To GGGACAACAUGGAUUCAAGTT against Sult1c2 belongs 0.685 (inactive); to GGAAUAUCCGUAAUAACUATT against Grin2b, 2.82 (active); to GGAUGAGAGUAAGAUCUCGTT against Vipr2, -0.296 (inactive). To GAGCAAUGAGCAGAGAUUCTT against H2-D4 belongs 1.93 (inactive). To GGUUGGCACAACUGUGUACTT against Cr2 belongs -0.0754 (inactive); to GGCUGAAAAUAUUUUCAGATT against Garnl3, -0.1 (inactive); to CCGCUUCUCUAGUGAAUAATT against Uros, -1.56 (inactive).

Turning to GGAAAACAAACCACAGCCATT against Tpbpa, the z-score is -2.66 (active). With GCCUAUCUGUGACUGACCUTT against LOC433501 the figure was -0.171 (inactive); with GGAAGAAACUGGAAAGAUUTT against Ankrd23, -1.01 (inactive). With GGUUGAAGAUGAAAGAAGATT against Sin3a the figure was 0.132 (inactive).

Turning to GGAAAUAUAUGUCAUGUCATT against Nars, the z-score is 2.37 (active). With GGUACAAACACGAUCAAGGTT against Aox4 the figure was 0.654 (inactive). With GCGAUUGUCCAAGAAUUCCTT against Crcp the figure was 0.822 (inactive).

Regarding GGAGAGAUCAUACACUUUGTT against BC048679, the z-score was 0.43 (inactive). With GGAUGGACUCUGUUCCUGUTT against Susd2, the z-score was 0.956 (inactive). With GGCCUUACUCUUAAGUUCUTT against Brf1 the figure was 3.7 (active). To GGCUGCACACAAUAUGAACTT against Mrm2 belongs 0.134 (inactive); to GGAGUUGUGGAAUUCUCUATT against Extl2, -1.3 (inactive); to GGAUACCAUCCUAGGCCUGTT against Ephx3, -0.603 (inactive).

As to GGAUAACAGUAAAUGGCUUTT against Zkscan8, the z-score is 0.152 (inactive).

As to GGCCUAUAGGUUGGGCUCUTT against Tonsl, the z-score is -2.57 (active).

Consider CGUUAACUCUCGGACGAUCTT against Fitm1, for which the z-score was 0.576 (inactive).

As for GCAUUGUCCGAGGUUUAUUTT against Tspan33, the z-score was 0.64 (inactive). To CCUCUUAUCUCGAACAUUATT against Dsn1 belongs 0.95 (inactive); to GCAACAAUAUUGCUCUAGATT against Galntl6, -0.452 (inactive). With GGAUAUGCUCUCUUGGCUCTT against Ctsk, the z-score is -2.07 (active). As to GGCCCAAGAUUUCAAUUAGTT against 9130230L23Rik, the z-score was -0.0833 (inactive). With GGAAUAUCACCAAACCAAATT against 2310057J18Rik the figure was -1.08 (inactive). With GGCUUGAGACUUAAAACGGTT against Lztfl1, the z-score was 0.583 (inactive). Turning to AUGGUGCUGUUUUAUUUGUTT against Olfr671, the z-score was -0.807 (inactive). Consider GGCGAACAGAGAGAGUUAGTT against 4921524J17Rik, for which the z-score was 0.677 (inactive). Consider CCAUCCAGCUUUCAUUAAATT against Nckap1l, for which the z-score was 0.508 (inactive).

Take GGUGCUUUGUAAACUGUCUTT against Slc26a11: the z-score was -2.99 (active). In the case of UACUUAGGCCCUUGAGCAUTT against Timm10, the z-score is 0.725 (inactive). To GGUUUCGAACUGAUGAAGCTT against Nemf belongs 0.284 (inactive); to GGGCCACACAGAAAUGGUUTT against Ank1, 0.994 (inactive). With GGAGCUGGAGAAGUUACUUTT against Amigo3 the figure was 2.06 (active); with GGCGAACUGAAGGAUAUGGTT against Anapc5, 0.835 (inactive).

The values are drawn from PubChem BioAssay AID1508600 (Functional Genomics Laboratory (NCATS/FGL), 2020).
